# An excerpt weighted towards active compounds, which were near 1.4% of everything screened.
# GRK2 aptamer HTS – blocks RNA aptamer binding to human GRK2; bead flow cytometry, FAM-aptamer displacement from GRK2; inhibition of aptamer binding, % at 10 µM; 330,000 tested, 0.59% active;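 active means inhibition of aptamer binding above 40%, roughly 3 SD of noise, on plates passing a quality check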;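 further: median bead fluorescence of bound FAM aptamer so fluorescent compounds give negative values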
# VLA-4 inh – inhibition in a human VLA-4 binding assay; P13612; VLA-4 expressing cells, ligand binding flow cytometry; inhibition, % (about 7 µM as worked out from the volumes in the protocol); 330,000 tested, 0.2% active; AID 2557; in the data active means inhibition above about 50%
# APOBEC3G inh – inhibitors of human APOBEC3G DNA deaminase; Q9HC16; recombinant A3G, ssDNA deamination FAM/TAMRA fluorescence; inhibition, % at 20 µM; 330,000 tested, 0.28% active; AID 493012;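 active means inhibition of at least 40% at 20 µM, with no more than 30% in the related APOBEC3A deaminase screen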;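 further: plate controls were DMSO wells with A3G for no effect and wells lacking A3G enzyme for full effect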
# APOBEC3A inh – human APOBEC3A DNA deaminase inhibition; recombinant A3A, FAM/TAMRA ssDNA deamination fluorescence; 330,000 tested, 0.41% active; inhibition, % at 20 µM; AID 493011;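 active means at least 40% inhibition at 20 µM here, with at most 30% in a related deaminase screen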;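 further: plate controls were A3A with DMSO for no effect and wells lacking A3A enzyme for full effect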
# Target sequence (P31941 whole entry, looked up): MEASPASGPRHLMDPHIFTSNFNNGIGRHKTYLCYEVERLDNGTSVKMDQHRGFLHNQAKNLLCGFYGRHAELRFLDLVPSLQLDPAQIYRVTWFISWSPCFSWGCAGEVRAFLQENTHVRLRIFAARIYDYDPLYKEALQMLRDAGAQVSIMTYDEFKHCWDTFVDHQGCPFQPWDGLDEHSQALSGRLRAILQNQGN
# A3G conf – APOBEC3G (human) deaminase inhibition, confirmed; shares compounds with APOBEC3G inh; recombinant A3G ssDNA deaminase, UDG/FAM-TAMRA fluorescence; inhibition, % at 20 µM; 890 tested, 72% active; AID 493152;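 active means inhibition reaching a set limit in any replicate at 20 µM, the limit being 80% of the first screen's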
# UDG A3G counter – counter-screen for APOBEC3G inhibitors: E. coli UDG; AID 504715; shares compounds with APOBEC3G inh; inhibition, % at 20 µM; 710 tested, under 10 active; UDG counterscreen, FAM/TAMRA oligo fluorescence;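 active means compounds giving 40% or more inhibition at 20 µM in any one of the three replicates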;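 further: plate controls were DMSO wells with UDG and oligo for no effect and DMSO wells lacking both for full effect; inhibitors lower the FAM signal released by uracil excision and alkaline cleavage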
# Target sequence (P12295 whole entry, looked up): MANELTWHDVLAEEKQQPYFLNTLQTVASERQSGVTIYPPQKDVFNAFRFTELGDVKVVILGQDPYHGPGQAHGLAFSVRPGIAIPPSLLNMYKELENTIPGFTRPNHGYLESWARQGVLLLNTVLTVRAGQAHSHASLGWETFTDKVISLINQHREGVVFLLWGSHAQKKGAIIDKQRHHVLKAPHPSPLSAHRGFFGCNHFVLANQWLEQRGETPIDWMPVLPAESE
# Active calls of the source: *; · = no result shown; + = active, no number.
SMILES,GRK2 aptamer HTS,VLA-4 inh,APOBEC3G inh,APOBEC3A inh,A3G conf,UDG A3G counter
CC(C)c1cc(CNC(=O)c2cc(COc3cncc(Cl)c3)on2)on1,·,·,-4,0,·,·
COCCCNC(=S)NC1CC2CCC(C1)N2Cc1ccccc1 (stereo not drawn),0,8,-1,-3,·,·
O=C(CCCCC(=O)Nc1ccc(F)cc1)Nc1ccc(F)cc1,1,15,-3,-3,·,·
CCN1CCN(c2nc(-c3ccccc3Cl)nc3ccccc23)CC1,0,7,44*,-5,-1,-4
COc1ccc2nc(N3CCCC(C(=O)NCCc4ccc(OC)c(OC)c4)C3)sc2c1 (stereo not drawn),2,13,-10,-3,·,·
COc1ccc(OCc2n[nH]c(=S)n2Cc2ccco2)cc1,3,4,43*,-3,72*,10
O=C(O)CCn1c2c(c3ccccc31)CCCC2,4,7,-7,1,·,·
O=C(Cc1ccccc1)NCC(=O)OCC(=O)c1ccc(Cl)c([N+](=O)[O-])c1,1,18,-6,0,·,·
O=C1C(Cl)=C(NCCc2ccccc2)C(=O)N1CCc1ccccc1,8,7,-6,-1,·,·
CC(=O)c1sc2nc(-c3cccs3)ccc2c1N,0,-52,44*,6,31*,-2
CC(Oc1ccccc1)C(=O)Nc1nc(-c2ccccn2)cs1 (stereo not drawn),·,·,0,-1,·,·
COc1ccc(-n2c(SCC(=O)C(C)(C)C)nc3c(sc(=S)n3-c3ccccc3)c2=O)c(OC)c1,4,8,40*,1,50*,-2
CCOC(=O)Cn1nc(C)c(NC(=O)COc2ccccc2)c1C,7,4,-1,-4,·,·
COc1cc(OC)c(C2CC(=O)N3CN(c4ccccc4C)CSC3=C2C#N)cc1OC (stereo not drawn),0,-18,44*,0,29,·
CCOC(=O)N1CCN(CC(=O)Nc2ccc(F)cc2F)CC1,0,13,-8,-2,·,·
CCCC(C)NC(=O)c1cc(C(=O)OC)cc([N+](=O)[O-])c1 (stereo not drawn),0,7,-6,-4,·,·
Cc1ccc(-n2c(N)c(C(N)=O)sc2=S)c(C)c1,5,5,45*,1,14,·
c1csc(-c2nn3c(Cn4cnc5ccccc54)nnc3s2)c1,0,-7,53*,5,38*,-4
Cc1ccc(-n2c(SCC(=O)NCC3CCCO3)nc3ccccc3c2=O)cc1C (stereo not drawn),0,2,-8,-4,·,·
COc1cccc(NC(=O)c2sc3nc4n(c(=O)c3c2C)CCC4)c1,2,-5,-6,-3,·,·
O=C(CNC(c1ccccc1)c1ccccc1)Nc1ccccc1Br,0,4,50*,-4,-6,0
Cc1ccc(C(=O)CSc2ccc(-c3ccccc3)nn2)cc1,0,20,74*,-3,16,-1
CC(C)CN1CCN(Cc2cnc(N3CCOCC3)s2)CC1CCO (stereo not drawn),0,-8,3,7,·,·
COC(=O)c1cc(Cl)c(NC(=O)c2ccc(C(C)(C)C)cc2)cc1OC,1,0,-6,3,·,·
OCc1ccccc1SSc1ccccc1CO,0,26,44*,1,51*,-3
SMILES,GRK2 aptamer HTS,VLA-4 inh,APOBEC3G inh,APOBEC3A inh,A3G conf,UDG A3G counter
CCOC(=O)c1ccc(NC(=O)CC2Sc3ncnn3C2=O)cc1 (stereo not drawn),0,12,42*,-3,50*,1
CN1C(=O)C(C)(C)c2cc(S(=O)(=O)N(C)Cc3ccccc3)ccc21,6,-4,-9,-7,·,·
CCc1ccc(NC(=O)N(CCCOC(C)C)C2CCN(C(C)=O)CC2)cc1,5,-5,-6,-4,·,·
CCc1cc2cc(C)cc(C)c2[nH]c1=S,1,1,49*,2,+,-3
CCOc1cccc(-c2nc3cc(C)ccc3o2)c1,2,9,-5,-4,·,·
COc1cc(N2C(=O)C=CC2=O)c(OC)cc1Cl,1,26,43*,-2,54*,-1
O=C(COC(=O)CCCN1C(=O)c2cccc3cccc(c23)C1=O)Nc1cccc(C(F)(F)F)c1,3,2,56*,0,0,·
CCC(Oc1ccccc1)C(=O)Nc1ccc(C)c(S(=O)(=O)N2CCOCC2)c1 (stereo not drawn),2,23,81*,2,-1,·
Cc1cc(-c2n[nH]c(=S)n2/N=C/c2cccc([N+](=O)[O-])c2)n[nH]1,18,-3,65*,-2,73*,-2
CCC(=O)NC1=C(Cl)C(=O)C(NC(=O)CC)=C(Cl)C1=O,·,·,87*,-4,96*,-2
COc1ccc(N2C(=O)CC(Sc3n[nH]c(-c4ccccc4)n3)C2=O)cc1 (stereo not drawn),0,16,53*,-3,62*,-2
S=c1[nH]nc(NCCCN2CCOCC2)s1,0,5,44*,-4,47*,-37
CCOC(=O)c1c(NC2=NS(=O)(=O)c3ccccc32)sc2c1CCCCC2,7,19,-1,-2,·,·
Nc1nc(-c2ccc3c(c2)OCCO3)cs1,2,1,-2,-4,·,·
O=C(C1CCN(c2nnc(-n3cccc3)s2)CC1)N1CCN(c2cccc(C(F)(F)F)c2)CC1,0,14,-2,0,·,·
COc1ccc(C2CC(=O)N3CN(c4ccc(C)c(Cl)c4)CSC3=C2C#N)cc1 (stereo not drawn),1,-9,52*,4,52*,·
N#Cc1ccc(NC(=O)Cn2c3[n+](c4ccc(C(F)(F)F)cc42)CCCCC3)cc1,0,15,49,53,·,·
COc1cc(C(=O)N2C(=O)CCC2=O)cc(OC)c1OC,0,8,57*,0,5,-1
COC(=O)C1=C(C)N(CC2CC2)C(=NCc2cccc(C(F)(F)F)c2)N[C@H]1c1ccccc1,0,-41,19,38,·,·
COc1ccc(/C=N/n2c(-c3n[nH]c4c3CCC4)n[nH]c2=S)cc1OC,0,3,48*,0,61*,-3
O=C(NCc1nnc(SCC(=O)N2CCCCCC2)o1)c1ccco1,3,8,77*,-1,3,6
Cc1c(C(=O)Nc2ccccc2)cnn1-c1ccccc1,3,2,0,0,·,·
CC(c1n[nH]c(=S)n1-c1ccccc1)N1CCCCC1 (stereo not drawn),0,5,-9,-6,·,·
CCCCC(=O)C1=C(N2CCCC2)CC(C)(C)CC1=O,0,-7,-3,0,·,·
O=C(c1ccccc1)N1CCN(C(=O)c2nn3c(C(F)(F)F)cc(-c4ccccc4)nc3c2Br)CC1,3,-12,-9,-2,·,·
SMILES,GRK2 aptamer HTS,VLA-4 inh,APOBEC3G inh,APOBEC3A inh,A3G conf,UDG A3G counter
Cc1ccc(N=Cc2cccc(O)c2O)c(C)c1,2,7,75*,5,31*,·
Cn1c(CSCCOc2ccccc2)n[nH]c1=S,0,2,41*,4,24,·
COc1ccc(-c2n[nH]c(=S)n2-c2cc(OC)ccc2OC)cc1,0,5,10,-2,·,·
Cc1ccc(/C=N/n2c(-c3ccncc3)n[nH]c2=S)s1,4,-8,49*,-6,82*,-4
Cc1ccccc1N=Cc1cccc(O)c1O,6,9,70*,10,51*,·
Cc1c(/C=N/Nc2ccc(F)cc2)c(O)n(C)c(=O)c1C#N,0,-10,64*,-1,-1,-3

# Assay outcomes: PubChem, several laboratories
